Source: PubChem BioAssay (The Scripps Research Institute Molecular Screening Center)
GPR151 ag – activates the human receptor GPR151; activation, % at 11.2 µM; PathHunter beta-arrestin GPR151 cells, luminescence; Q8TDV0; 650,000 tested, 1% active; AID 1508602; in the data active means activation above about 4.9%
MITF primary – inhibitors of human MITF. O75030. AlphaScreen MITF homodimerization, bead proximity signal. inhibition, % at 2.6 µM. 650,000 tested, 0.91% active; in the data active means inhibition above about 50%
Target sequence (O75030 whole entry, looked up): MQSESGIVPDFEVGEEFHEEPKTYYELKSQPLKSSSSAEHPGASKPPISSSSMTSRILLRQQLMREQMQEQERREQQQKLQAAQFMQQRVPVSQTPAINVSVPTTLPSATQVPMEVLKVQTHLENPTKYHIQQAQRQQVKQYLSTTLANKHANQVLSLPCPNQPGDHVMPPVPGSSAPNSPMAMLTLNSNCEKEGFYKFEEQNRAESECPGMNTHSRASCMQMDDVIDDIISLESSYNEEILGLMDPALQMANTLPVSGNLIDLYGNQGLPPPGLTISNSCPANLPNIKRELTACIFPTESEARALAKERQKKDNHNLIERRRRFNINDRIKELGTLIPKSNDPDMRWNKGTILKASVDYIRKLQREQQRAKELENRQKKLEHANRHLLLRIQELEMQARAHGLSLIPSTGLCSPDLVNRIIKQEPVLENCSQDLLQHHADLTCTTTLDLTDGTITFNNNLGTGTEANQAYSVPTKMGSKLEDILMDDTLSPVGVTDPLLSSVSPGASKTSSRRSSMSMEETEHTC
FBW7 activator – activators of human E3 ligase FBW7. Q969H0. 650,000 tested, 0.13% active. normalized activity (activation), % at 26.1 µM. AlphaScreen FBW7–phospho-cyclin E peptide binding, activator screen; in the data active means normalized activity above about 1.9%;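 further: purified mutant Fbw7 with reduced substrate affinity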
TEAD-YAP block – TEAD-YAP interaction inhibition; inhibition, % at 9.12 µM; 640,000 tested, 1.4% active; AID 1259422; HEK-TIYL cells, TEAD-Gal4/YAP UAS-luciferase luminescence; in the data active means inhibition above about 32%
Each line names hits and unclear results; the compound was inactive in the other large screens. Hits are enriched below; roughly 3.4% of the tested compounds scored in any of these assays.

CC(=O)c1ccc2c(c1)[nH]c1cc(C(C)=O)ccc12	TEAD-YAP block 46.3
COc1ccc(C)cc1NC(=O)CNC(=O)c1nn(-c2ccc(OC)c(OC)c2)c(=O)c2ccccc12	TEAD-YAP block 35
CC1CCCCN1CCCNc1nc2ccccc2c2nc(-c3cccnc3)nn12 (configuration not stated)	TEAD-YAP block 50.2
CCCC(=O)NC(c1ccc(C)cc1)c1ccc2cccnc2c1O (configuration not stated)	TEAD-YAP block 69
N#Cc1cccc(-n2ncc3cc(Nc4ccccc4Cl)ccc32)c1	FBW7 activator 2.0
Nc1nc(Nc2ccc(Oc3ccccc3)cc2)cc(Nc2ncccn2)n1	none
CN1C(=O)c2ccc(NC(=S)NC(=O)c3ccccc3Br)cc2C1=O	none
CSc1nc(N)c2c(n1)NC1=C(C(=O)CC(C)(C)C1)C2c1cccs1 (configuration not stated)	TEAD-YAP block 48.7
Cc1ncn(-c2ccc(Nc3ncc4cccc(-c5ccn[nH]5)c4n3)cc2)n1	TEAD-YAP block 33
N#Cc1ccccc1Nc1cc(NC(=O)Cc2ccc([N+](=O)[O-])cc2)ncc1C(F)(F)F	TEAD-YAP block 39.9
c1ccc(-c2noc(-c3ccncc3)n2)nc1	none
Cc1cc(C(=O)N=c2sc3cc4c(cc3n2C)OCCO4)n(C)n1	none
COCCCNC(=O)c1cnc(N2CCN(c3ccccc3OC)CC2)c2ccccc12	TEAD-YAP block 37.9
CC(C)c1ccc(C(O)Cc2nc3ccccc3n2C)cc1 (configuration not stated)	none
COCCNC(=S)NNC(=O)CSCc1ccccc1Br	FBW7 activator 2.8
O=C(O)CCN1C(=O)CSC1=S	none
CC(=O)N1c2ccc(-c3csc(NC(=O)c4ccncc4)n3)cc2CC1C (configuration not stated)	TEAD-YAP block 68
Cc1cc(C)c(C(=O)Nc2ccc3c(c2)OCCO3)c(C)c1	none
COC(=O)c1c(C)oc2c1cc(NS(=O)(=O)c1ccc(Br)cc1)c1ccccc12	none
COc1ccc(C(=O)Nc2sc3c(c2C(=O)O)CCC3)cc1	TEAD-YAP block 40
Cc1ccc(C(=O)N2CCN3C(=O)[C@H](C)N(C)C(=O)[C@H]3C2)cc1	none
c1ccc(Oc2ccc(Nc3nc(N4CCOCC4)nc4c3ncn4-c3ccsc3)cc2)cc1	none
c1ccc2c(Nc3nc(Nc4ccc5c(c4)OCO5)c4ncn(-c5ccsc5)c4n3)nccc2c1	TEAD-YAP block 49
CCCCCC(=O)NC(Cc1ccccc1)C(=O)O (configuration not stated)	none
O=C(Cc1ccccc1)Nc1cc(C(=O)O)cc(C(=O)O)c1	none
Cc1ccc(C(=O)Nc2ccc(Cc3ccncc3)cc2)cc1	none
CCOC(=O)Cn1cc(/C=C2/C(=O)N(c3cccc(C(=O)O)c3)N=C2C)c2ccccc21	MITF primary 51
COC(=O)Nc1ccc(SCC(=O)c2ccccc2)cc1	none
CCN(CC)Cc1cc(O)c(CN(CC)CC)cc1O	MITF primary 76
O=C(CN(Cc1ccccc1)S(=O)(=O)c1ccc(F)cc1)Nc1cccc([N+](=O)[O-])c1	none
Cc1ccc(NC(=O)N2CCC(C)CC2)cc1	none
Cc1ccc2cnn(CC(=O)NCC3CCCO3)c2c1 (configuration not stated)	none
Cc1cccc(-n2cc(-c3ccccc3)c3c(NCCc4ccc(Cl)cc4)ncnc32)c1	none
CCCNc1nc(-c2ccc(C(N)=O)cc2)nc2c1ncn2-c1ccsc1	TEAD-YAP block 52
O=C1C2C3CCC(O3)C2C(=O)N1c1ccc2nc3ccccc3cc2c1 (configuration not stated)	TEAD-YAP block 80
COc1ccc(C2/C(=C(\O)c3ccc(C)cc3)C(=O)C(=O)N2c2nc3ccccc3s2)c(OC)c1 (configuration not stated)	TEAD-YAP block 40.9
CC1CCCN(S(=O)(=O)c2ccc(NC(=O)/C=C/c3ccco3)cc2)C1 (configuration not stated)	TEAD-YAP block 41
Cc1ccc(N2CCOCC2)cc1	none
Cc1ccc(NC(=O)CSc2nc3ccccc3c(=O)n2NC(=O)c2ccc(F)cc2)cc1	TEAD-YAP block 41.3
CCC(=O)Nc1ccc(-c2nc3ccccc3s2)cc1	TEAD-YAP block 84.5
CC(C)(C)c1ccc(C(=O)Nc2sc3c(c2C(=O)O)CCC3)cc1	TEAD-YAP block 89
CCOC(=O)c1c(C)[nH]c(C(=O)N/N=C\c2ccccc2Cl)c1C	TEAD-YAP block 40.1
Nc1c(C(=O)Nc2ccc(Oc3ccccc3)cc2)sc2nc3c(cc12)C(=O)CCC3	TEAD-YAP block 37
Nc1ccc(S(=O)(=O)Nc2ncc(C(F)(F)F)cn2)cc1	none
O=c1c2sc(=S)n(Cc3ccco3)c2nc(SCc2ccc(F)cc2Cl)n1-c1ccc(F)cc1	none
Cc1cccc(C(=O)N/N=C\c2cccc(Cl)c2)c1	none
COc1ccc(/C=C2\C(=O)ON=C2C)cc1O	MITF primary 52.1
Cc1nc2c(cnn2-c2ccccc2)c(=O)n1-c1cccc2ccccc12	TEAD-YAP block 37
CN=C(Nc1cc(C(F)(F)F)ccc1-n1ccnc1)c1ccccc1	none
O=C(Nc1ccc(-c2nc3ccccc3c(=O)o2)cc1)C1CC1	TEAD-YAP block 48.2
O=C(CC(Nc1cccc(Cl)c1)c1ccc(Cl)cc1)c1ccc(Br)cc1 (configuration not stated)	none
Cn1cc(CC(=O)NC2CCN(Cc3ccccc3)CC2)c2ccccc21	none
CCOC(=O)C1=C(CN2CCCc3ccccc32)NC(=O)NC1c1ccccc1 (configuration not stated)	none
CCCS(=O)(=O)N1CCCC(C(=O)NC2CCCCC2C)C1 (configuration not stated)	none
CCC(C)c1ccccc1NC(=O)CCNC(C)=O (configuration not stated)	none
CCc1ccccc1N(CC(=O)Nc1c(C)cc(C)cc1C)S(C)(=O)=O	none
COc1ccc(O)c(C(=O)CC(=O)c2ccc(F)cc2)c1	TEAD-YAP block 51
Oc1ccc(CNc2cccc(Br)c2)c2cccnc12	none
NC(=O)c1ccc(-c2nc(NCc3cccnc3)c3ncn(-c4ccccc4)c3n2)cc1	TEAD-YAP block 55
O=c1[nH]c(=S)n(Cc2ccco2)c(O)c1/C=C1\C=Nc2ccc(Br)cc21	MITF primary 84
COc1ccccc1N1CCN(Cc2cc(Br)c(O)c3ncccc23)CC1	TEAD-YAP block 81
CCCCCC(=O)N1c2ccc(Cl)cc2NC2=C(C(=O)CC(c3ccc(Cl)cc3)C2)C1c1ccc(OC)cc1 (configuration not stated)	none
CCOC(=O)N1CCc2c(sc3ncn(CC(=O)c4ccccc4)c(=O)c23)C1	TEAD-YAP block 49
COc1cc(C(=O)OCC(=O)c2cc(C)n(-c3ccccc3)c2C)c([N+](=O)[O-])cc1OC	none
COc1cc(-c2cnc3ccc(NCCCO)nn23)ccc1O	TEAD-YAP block 75
NC(=O)c1ccc(-c2nc(NCCc3ccc(O)cc3)c3ncn(-c4ccccc4)c3n2)cc1	TEAD-YAP block 66
CCc1nn(CC(=O)N2CCCC2)c(=O)c2cc3occc3n12	none
